PubChem BioAssay (Tox21)
Values without a mark were called inactive. Results filed as inconclusive are left out. Entries that show only a call come without a potency. Activity calls are given as the source filed them. Unless noted, calls come from the whole dose curve; as a rule, active = well fitted curve in the direction sought with a large enough effect in the repeat runs; inconclusive = weak or mixed curves; inactive = no such curve, though single readings can be large; an effect the other way counts as inactive or inconclusive.

Columns and labels:
[1] = target: Luciferin 4-monooxygenase (Photinus pyralis) (UniProt P08659); assay: qHTS assay to identify small molecule inhibitors of firefly luciferase (AID 1224835); note: nearly all actives have a fitted effect of over 25% in size; note: potency is the fitted concentration of half-maximal effect
Chain of Luciferin 4-monooxygenase (Photinus pyralis) (P08659 whole entry, looked up): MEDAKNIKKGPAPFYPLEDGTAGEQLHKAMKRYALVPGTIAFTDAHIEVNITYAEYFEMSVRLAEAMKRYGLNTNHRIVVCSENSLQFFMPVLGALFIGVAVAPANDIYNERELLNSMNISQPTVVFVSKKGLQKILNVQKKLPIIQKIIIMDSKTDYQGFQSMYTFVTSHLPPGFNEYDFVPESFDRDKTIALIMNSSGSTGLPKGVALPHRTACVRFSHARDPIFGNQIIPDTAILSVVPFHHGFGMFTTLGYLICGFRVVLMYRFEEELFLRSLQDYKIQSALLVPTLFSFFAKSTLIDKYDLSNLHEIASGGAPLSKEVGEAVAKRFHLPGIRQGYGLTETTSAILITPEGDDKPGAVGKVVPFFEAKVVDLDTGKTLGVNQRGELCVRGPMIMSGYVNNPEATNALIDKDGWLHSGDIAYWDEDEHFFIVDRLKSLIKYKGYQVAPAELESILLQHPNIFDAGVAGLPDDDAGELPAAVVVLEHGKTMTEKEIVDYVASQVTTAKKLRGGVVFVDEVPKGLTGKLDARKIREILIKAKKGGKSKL
How it was run: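 Quantitative HTS format; KM concentrations of both substrates. Purified P. pyralis FLuc activity quantified from luminescence images.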

[2] = target: Nuclear receptor subfamily 1 group I member 3 (Homo sapiens) (UniProt Q14994); assay: qHTS assay to identify small molecule antagonists of the constitutive androstane receptor (CAR) signaling pathway (AID 1224838); note: nearly all actives have a fitted effect of over 40% in size; note: potency is the fitted concentration of half-maximal effect
Chain of Nuclear receptor subfamily 1 group I member 3 (Homo sapiens) (Q14994 whole entry, looked up): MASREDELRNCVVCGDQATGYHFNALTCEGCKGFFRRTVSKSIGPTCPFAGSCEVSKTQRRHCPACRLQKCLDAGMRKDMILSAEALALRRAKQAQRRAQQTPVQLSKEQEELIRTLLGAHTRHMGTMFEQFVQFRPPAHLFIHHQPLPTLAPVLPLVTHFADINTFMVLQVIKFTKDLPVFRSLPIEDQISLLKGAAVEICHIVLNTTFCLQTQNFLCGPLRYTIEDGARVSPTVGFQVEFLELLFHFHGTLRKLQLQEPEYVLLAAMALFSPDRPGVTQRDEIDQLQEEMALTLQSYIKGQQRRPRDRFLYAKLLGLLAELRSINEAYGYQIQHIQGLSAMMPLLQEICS
How it was run: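 HepG2 cells stably co-transfected with hCAR and a CYP2B6-2.2kb luciferase reporter were seeded 4 h before compound addition at 15 concentrations. Cells were stimulated with 50 nM CITCO (final) for 24 h at 37 C; luciferase luminescence was then read.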

[3] = target: Nuclear receptor subfamily 1 group I member 3 (Homo sapiens) (UniProt Q14994); assay: qHTS assay to identify small molecule agonists of the constitutive androstane receptor (CAR) signaling pathway (AID 1224839); note: nearly all actives have a fitted effect of over 15% in size; note: potency is the fitted concentration of half-maximal effect;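 for activation: HepG2 cells stably carrying human CAR and a CYP2B6 luciferase reporter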
How it was run: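 Cells were plated and incubated 4 hrs, then dosed with compounds at 15 concentrations. PK11195 was added to 0.75 uM final. After 24 hrs at 37 C, luciferase luminescence was measured.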

[4] = target: Thyrotropin receptor (Homo sapiens) (UniProt P16473); assay: qHTS assay to identify small molecule agonists of the thyroid stimulating hormone receptor (TSHR) signaling pathway (AID 1224843; calls by dose curve; note: nearly all actives have a fitted effect of over 45% in size; note: potency is the fitted concentration of half-maximal effect)
Chain of Thyrotropin receptor (Homo sapiens) (P16473 whole entry, looked up): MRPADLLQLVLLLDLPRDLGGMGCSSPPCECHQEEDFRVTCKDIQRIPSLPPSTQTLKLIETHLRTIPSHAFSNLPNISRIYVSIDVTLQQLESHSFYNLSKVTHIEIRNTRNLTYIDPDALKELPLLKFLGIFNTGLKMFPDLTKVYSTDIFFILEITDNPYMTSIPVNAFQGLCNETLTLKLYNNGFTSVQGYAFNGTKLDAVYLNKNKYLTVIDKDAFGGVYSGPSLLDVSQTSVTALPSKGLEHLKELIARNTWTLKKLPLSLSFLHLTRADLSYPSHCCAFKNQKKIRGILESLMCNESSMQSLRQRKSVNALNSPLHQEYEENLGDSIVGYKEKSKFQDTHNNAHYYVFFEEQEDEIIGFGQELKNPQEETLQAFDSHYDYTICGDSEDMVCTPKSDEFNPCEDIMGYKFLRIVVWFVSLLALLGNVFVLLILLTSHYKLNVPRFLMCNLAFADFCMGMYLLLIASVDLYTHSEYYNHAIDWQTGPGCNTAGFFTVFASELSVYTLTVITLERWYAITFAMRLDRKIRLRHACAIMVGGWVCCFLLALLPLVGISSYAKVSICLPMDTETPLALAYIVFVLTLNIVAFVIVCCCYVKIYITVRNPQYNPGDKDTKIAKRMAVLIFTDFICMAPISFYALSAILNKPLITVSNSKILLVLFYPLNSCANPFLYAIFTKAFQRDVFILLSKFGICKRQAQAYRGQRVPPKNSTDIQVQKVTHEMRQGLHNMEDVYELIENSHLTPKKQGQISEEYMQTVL
How it was run: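 TSHR-expressing HEK293 cells (800 per well) were exposed to compounds for 30 min at room temperature. cAMP was then detected by HTRF competition with cAMP-d2 and anti-cAMP cryptate, read after 1 h at room temperature. Fifteen concentrations, triplicate.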

[5] = qHTS assay to identify small molecule agonists of H2AX (AID 1224845; active = well fitted activation curve with a large enough effect in the signal ratio in the repeat runs, not every such curve was filed as active; the % refers to the signal ratio)
How it was run: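 Wild-type CHO-K1 cells plated overnight, then exposed 3 hr at 37C to compounds at 15 concentrations (0.76% DMSO). Lysed, then HTRF anti-pH2AX(S139)-cryptate/anti-H2AX-d2 detection after 24 hr at room temperature; emissions 665 and 620 nm.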

[6] = qHTS assay to identify small molecule agonists of the hypoxia (HIF-1) signaling pathway (AID 1224846; active = well fitted activation curve with a large enough effect in the signal ratio in the repeat runs, not every such curve was filed as active; the % refers to the signal ratio)
How it was run: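 HRE-bla ME-180 cells (beta-lactamase reporter under hypoxia response element) were plated at 2,000 cells/well in medium with 0.5% dialyzed FBS, rested 5 hrs, then given compounds in DMSO for 17 hrs at 37C, 5% CO2. Reporter induction was read with CCF4-AM FRET substrate.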

[7] = qHTS RealTime-Glo MT Cell Viability Assay in HEK293 cells - 32 hour (AID 1224868); note: nearly all actives have a fitted effect of over 50% in size; note: potency is the fitted concentration of half-maximal effect
How it was run: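 Reads taken at 0, 8, 16, 24, 32 and 40 h from the same wells. HEK293 cells (600/well) carried RealTime-Glo reagents from seeding, with compound added after a 5 h settle at 37 C.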

[8] = A CellTox Green Cytotoxicity Assay to monitor cytotoxicity in HEK293 cells - 0 hour (AID 1224869); note: nearly all actives have a fitted effect of over 50% in size
How it was run: (§1)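 HEK293 cells premixed with CellTox Green dye were seeded at 600 cells/well and left 5 h at 37 C/5% CO2 before pin transfer of 23 nL compound in DMSO. Fluorescence from dye bound to dead-cell DNA was read during 40 h treatment.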

[9] = qHTS assay to identify small molecule agonists of the constitutive androstane receptor (CAR) signaling pathway - cell viability counter screen (AID 1224836); note: nearly all actives have a fitted effect of over 45% in size
How it was run: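 Cells were seeded and incubated 4 hrs. Compounds were added across 15 concentrations together with PK11195 at 0.75 uM final. Plates were incubated 23 hrs at 37 C. CellTiter-Fluor was added and fluorescence measured.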

[10] = qHTS assay to identify small molecule antagonists of the constitutive androstane receptor (CAR) signaling pathway - cell viability counter screen (AID 1224837); note: nearly all actives have a fitted effect of over 45% in size
How it was run: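 HepG2 cells stably expressing hCAR and a CYP2B6-2.2kb reporter were plated and pre-incubated 4 hr at 37 C/5% CO2, then given compounds at 15 concentrations plus 50 nM CITCO (final). After 23 hr, viability was read by CellTiter-Fluor fluorescence.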

[11] = qHTS assay to identify small molecule antagonists of the estrogen related receptor signaling pathway with the pleiotropic PPARgamma coactivator (PGC) from Tox21 10K library - cell viability counter screen (AID 1224840; active = well fitted cell-killing curve with a large enough effect in the repeat runs, not every such curve was filed as active; note: nearly all actives have a fitted effect of over 40% in size; note: potency is the fitted concentration of half-maximal effect)
How it was run: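 PGC/ERR cells were seeded at 2,000 cells/well and left 6 hours at 37 C/5% CO2 before pin-tool addition of compounds in DMSO. After 17.5 hours at 37 C, CellTiter-Fluor was added and fluorescence read 30 minutes later.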

[12] = qHTS assay to identify small molecule antagonists of the estrogen related receptor signaling pathway with the pleiotropic PPARgamma coactivator (PGC) from Tox21 10K library (AID 1224841; call rule not given here; note: actives are mostly falling curves and most rising ones were filed inactive; nearly all actives have a fitted effect of over 50% in size)
How it was run: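 PGC/ERR reporter cells were seeded at 2,000 cells/well and held 6 hours at 37 C/5% CO2 before pin-tool addition of compounds in DMSO. After 18 hours at 37 C, One-Glo was added and luminescence read after 30 minutes at room temperature.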

[13] = qHTS assay to identify small molecule agonists of the estrogen related receptor signaling pathway with the pleiotropic PPARgamma coactivator (PGC) from Tox21 10K library (AID 1224842); note: nearly all actives have a fitted effect of over 15% in size; note: potency is the fitted concentration of half-maximal effect
How it was run: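 PGC/ERR reporter cells (NTP line) were seeded 2,000 per well, rested 6 h at 37 C/5% CO2, then pin-dosed with compounds in DMSO for 18 h at 37 C; luciferase read by One-Glo luminescence after 30 min at room temperature.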

[14] = qHTS assay to identify small molecule agonists of the hypoxia (HIF-1) signaling pathway - cell viability counter screen (AID 1224844; calls by dose curve; note: nearly all actives have a fitted effect of over 50% in size; note: potency is the fitted concentration of half-maximal effect)
How it was run: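 HRE-bla ME-180 cells in medium with 0.5% dialyzed FBS were preincubated 5 hrs at 37C, exposed to compounds for 17 hrs, then viability was read as CellTiter-Glo luminescence after 30 min at room temperature, in the reporter wells.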

[15] = qHTS assay to identify small molecule antagonists of the estrogen related receptor (ERR) signaling pathway from Tox21 library (AID 1224848); note: nearly all actives have a fitted effect of over 50% in size; note: potency is the fitted concentration of half-maximal effect
How it was run: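 Cells: ERR line, 2,000/well; 6 h preincubation 37 C/5% CO2. Cpd in DMSO via pin tool; 18 h, 37 C. ONE-Glo, 30 min RT, luminescence.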

[16] = qHTS assay to identify small molecule agonists of the estrogen related receptor (ERR) signaling pathway from Tox21 library (AID 1224849; calls by dose curve; note: nearly all actives have a fitted effect of over 15% in size); conditions: ERR reporter cell line, ONE-Glo luciferase, 18 h
How it was run: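 ERR reporter cell line (NTP) seeded, rested 6 h at 37 C/5% CO2, then pinned with Tox21 compounds in DMSO. After 18 h at 37 C, ONE-Glo luciferase luminescence was read following 30 min at room temperature.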

[17] = qHTS RealTime-Glo MT Cell Viability Assay in HepG2 cells - 24 hour (AID 1224867); note: nearly all actives have a fitted effect of over 50% in size; note: potency is the fitted concentration of half-maximal effect
How it was run: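 HepG2 suspension premixed with RealTime-Glo reagents is plated at 600 cells per well and left 5 h at 37 C/5% CO2. Compounds in DMSO then go in, and bioluminescence reflecting viable cell number is recorded over 40 h.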

[18] = qHTS RealTime-Glo MT Cell Viability Assay in HepG2 cells - 40 hour (AID 1224870); note: nearly all actives have a fitted effect of over 50% in size; note: potency is the fitted concentration of half-maximal effect
How it was run: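 HepG2 cells mixed with RealTime-Glo MT reagents (NanoLuc plus cell-permeant prosubstrate) were seeded at 600 cells/well, incubated 5 h at 37 C/5% CO2, then pinned with compounds in DMSO; nonlytic luminescence tracked viability during 40 h treatment.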

[19] = qHTS assay to identify small molecule agonists of H2AX - cell viability counter screen (AID 1224847; calls by dose curve; note: nearly all actives have a fitted effect of over 30% in size; note: potency is the fitted concentration of half-maximal effect)
How it was run: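 Cytotoxicity counter screen in wild-type CHO-K1 cells: a 3 hr compound treatment at 37C across 15 concentrations, followed by CellTiter-Glo luminescence to gauge viable cells.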

[20] = A CellTox Green Cytotoxicity Assay to monitor cytotoxicity in HEK293 cells - 40 hour (AID 1224871); note: nearly all actives have a fitted effect of over 45% in size; note: potency is the fitted concentration of half-maximal effect
How it was run: as §1

With `CN1CCN(Cc2cc(-c3ccc4[nH]c(=O)oc4c3)co2)[C@@H](c2ccc(F)cc2)C1` the Potency [1] was “inactive”, the Potency [2] was “inactive” and the Potency [3] was “inactive”. For the same compound, the Potency [4] was 13.2 µM (active), the Potency [5] was “inactive” and the Potency [6] was “inactive”. For the same compound, the Potency [7] was 21.1 µM (active) and the Potency [8] was “inactive”.
For `Cc1ccc(-c2ccccc2)cc1`, the Potency [9] was “inactive”, the Potency [10] was “inactive” and the Potency [2] was “inactive”. For the same compound, the Potency [3] was “inactive”, the Potency [11] was “inactive” and the Potency [12] was “inactive”. For the same compound, the Potency [13] was “inactive”, the Potency [4] was “inactive” and the Potency [14] was “inactive”. The Potency [5] was “inactive”, the Potency [6] was “inactive” and the Potency [15] was “inactive”. The activity change, positive = activation ([16]; at 92.4 µM (top of the series)) was -3.62%, the Potency [17] was “inactive” and the Potency [18] was “inactive”.
For `c1ccc(SSc2ccccc2)cc1`, the Potency [9] was “inactive”, the Potency [10] was “inactive” and the Potency [2] was 43.6 µM (active). For the same compound, the Potency [3] was “inactive”, the Potency [11] was “inactive” and the Potency [14] was “inactive”. The Potency [6] was “inactive”, the Potency [19] was “inactive” and the Potency [17] was “inactive”. For the same compound, the Potency [7] was “inactive”, the Potency [8] was “inactive” and the Potency [18] was “inactive”. The Potency [20] was “inactive”.
For `Nc1ccc(NCCO)c([N+](=O)[O-])c1`, the Potency [1] was 35.6 µM (active), the Potency [2] was “inactive” and the Potency [3] was “inactive”. The Potency [12] was “inactive”, the Potency [13] was “inactive” and the Potency [14] was “inactive”. For the same compound, the Potency [6] was “inactive”, the Potency [19] was 80 µM (active) and the Potency [15] was “inactive”. For the same compound, the activity change, positive = activation ([16]; at 92.4 µM (top of the series)) was -17.2%, the Potency [17] was “inactive” and the Potency [7] was “inactive”. The Potency [8] was “inactive”, the Potency [18] was “inactive” and the Potency [20] was “inactive”.
With `OCCN1CCN(CCCN2c3ccccc3Sc3ccc(C(F)(F)F)cc32)CC1` the Potency [1] was “inactive”, the Potency [2] was “inactive” and the Potency [3] was “inactive”. For the same compound, the Potency [11] was 29.8 µM (active), the Potency [12] was “inactive” and the Potency [4] was “inactive”. The Potency [14] was 19 µM (active), the Potency [5] was “inactive” and the activity change, positive = activation ([16]; at 42.5 µM (top of the series)) was -32%. For the same compound, the Potency [17] was 26.8 µM (active), the Potency [7] was 23.9 µM (active) and the Potency [8] was “inactive”.
In the case of `O=C(O)c1cc(N=Nc2ccc([N+](=O)[O-])cc2)ccc1O`, the Potency [1] was 0.878 µM (active), the Potency [2] was “inactive” and the Potency [3] was 0.673 µM (active). For the same compound, the Potency [12] was “inactive”, the Potency [13] was 9.51 µM (active) and the Potency [4] was “inactive”. For the same compound, the Potency [14] was “inactive”, the Potency [15] was “inactive” and the activity change, positive = activation ([16]; at 92.4 µM (top of the series)) was 93.2% (active). The Potency [17] was “inactive”, the Potency [7] was “inactive” and the Potency [18] was “inactive”. The Potency [20] was “inactive”.
For `O=[N+]([O-])c1ccc(O)cc1C(F)(F)F`, the Potency [1] was “inactive”, the Potency [3] was “inactive” and the Potency [11] was 17.2 µM (active). The Potency [12] was “inactive”, the Potency [4] was “inactive” and the Potency [14] was “inactive”. For the same compound, the Potency [5] was “inactive”, the Potency [15] was 6.11 µM (active) and the activity change, positive = activation ([16]; at 92.4 µM (top of the series)) was -63.3%. The Potency [17] was “inactive”, the Potency [7] was 34.7 µM (active) and the Potency [18] was “inactive”. The Potency [20] was “inactive”.
In the case of `CN1CCC[C@@H]1CCO[C@](C)(c1ccccc1)c1ccc(Cl)cc1`, the Potency [3] was “inactive”, the Potency [12] was “inactive” and the Potency [13] was “inactive”. The Potency [14] was 21.3 µM (active), the activity change, positive = activation ([16]; at 42.5 µM (top of the series)) was -35.9% and the Potency [17] was 23.9 µM (active). For the same compound, the Potency [7] was 19 µM (active), the Potency [18] was 23.9 µM (active) and the Potency [20] was 26.8 µM (active).
For `Sc1nc2ccccc2s1`, the Potency [9] was “inactive”, the Potency [10] was “inactive” and the Potency [2] was “inactive”. For the same compound, the Potency [3] was “inactive”, the Potency [12] was “inactive” and the Potency [13] was “inactive”. The Potency [4] was “inactive”, the Potency [5] was “inactive” and the Potency [6] was “inactive”. For the same compound, the Potency [19] was “inactive”, the Potency [15] was “inactive” and the activity change, positive = activation ([16]; at 92.4 µM (top of the series)) was 0.0626%. For the same compound, the Potency [17] was “inactive”, the Potency [7] was “inactive” and the Potency [8] was “inactive”. The Potency [18] was “inactive”.
